Assay results from the supplement of paper PMC10849652.
The full data set covers some 7,900 targets. This sample favours those with a hit. About 0.6% of all pairs of compound and target were hits. Unmarked numbers belong to inactive results.

Experiments:
Assay in all cases: log2 fold change, soluble protein after heating vs DMSO (PISA); higher = thermal stabilisation; K562 cells, 10 uM, 30 min; active = over 0.2 and 3.5 SD of the protein, either way, in both replicates (recomputed)
[1] = compound: COC1=CC=C(C=C1)CN2C=CC3=C2C=C(C=C3)C(=O)NO
In short: (§1)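 K562 cells at 2×10^6 cells/mL were treated with 10 μM compound for 30 min. Aliquots were heated for 3 min across 48°C-58°C, pooled, and extracted in PBS with 0.5% NP-40 at 4°C; soluble protein was the supernatant after 21,000xg for 90 min. Soluble protein was quantified by TMTpro 16plex LC-MS/MS with channel sums equalised, and reported as log2 fold change in thermal stability against DMSO controls, with values from duplicates.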

filanesib = compound: CON(C)C(=O)N1N=C(c2cc(F)ccc2F)S[C@@]1(CCCN)c1ccccc1 [filanesib]
In short: as §1

zotarolimus = compound: CO[C@H]1C[C@@H]2CC[C@@H](C)[C@@](O)(O2)C(=O)C(=O)N2CCCC[C@H]2C(=O)O[C@H]([C@H](C)C[C@@H]2CC[C@H](n3cnnn3)[C@H](OC)C2)CC(=O)[C@H](C)/C=C(\C)[C@@H](O)[C@@H](OC)C(=O)[C@H](C)C[C@H](C)/C=C/C=C/C=C/1C [zotarolimus]
In short: as §1

idasanutlin = compound: COc1cc(C(=O)O)ccc1NC(=O)[C@@H]1N[C@@H](CC(C)(C)C)[C@](C#N)(c2ccc(Cl)cc2F)[C@H]1c1cccc(Cl)c1F [idasanutlin]
In short: as §1

alisertib = compound: COc1cc(Nc2ncc3c(n2)-c2ccc(Cl)cc2C(c2c(F)cccc2OC)=NC3)ccc1C(=O)O [alisertib]
In short: as §1

[2] = compound: COc1cc2nc(-c3cc(F)ccc3O)nc(N[C@@H]3CNC[C@H]3C(C)(C)O)c2cc1OC
In short: as §1

gefitinib = compound: COc1cc2ncnc(Nc3ccc(F)c(Cl)c3)c2cc1OCCCN1CCOCC1 [gefitinib]
In short: as §1

[3] = compound: COc1cccc2cc(-c3nc([C@H]4CC[C@H](C(=O)O)CC4)n4ncnc(N)c34)[nH]c12
In short: as §1

lapatinib = compound: CS(=O)(=O)CCNCc1ccc(-c2ccc3ncnc(Nc4ccc(OCc5cccc(F)c5)c(Cl)c4)c3c2)o1 [lapatinib]
In short: as §1

pictilisib = compound: CS(=O)(=O)N1CCN(Cc2cc3nc(-c4cccc5[nH]ncc45)nc(N4CCOCC4)c3s2)CC1 [pictilisib]
In short: as §1

Sequence of UniProt Q96QZ7 (Q96QZ7 whole entry, looked up): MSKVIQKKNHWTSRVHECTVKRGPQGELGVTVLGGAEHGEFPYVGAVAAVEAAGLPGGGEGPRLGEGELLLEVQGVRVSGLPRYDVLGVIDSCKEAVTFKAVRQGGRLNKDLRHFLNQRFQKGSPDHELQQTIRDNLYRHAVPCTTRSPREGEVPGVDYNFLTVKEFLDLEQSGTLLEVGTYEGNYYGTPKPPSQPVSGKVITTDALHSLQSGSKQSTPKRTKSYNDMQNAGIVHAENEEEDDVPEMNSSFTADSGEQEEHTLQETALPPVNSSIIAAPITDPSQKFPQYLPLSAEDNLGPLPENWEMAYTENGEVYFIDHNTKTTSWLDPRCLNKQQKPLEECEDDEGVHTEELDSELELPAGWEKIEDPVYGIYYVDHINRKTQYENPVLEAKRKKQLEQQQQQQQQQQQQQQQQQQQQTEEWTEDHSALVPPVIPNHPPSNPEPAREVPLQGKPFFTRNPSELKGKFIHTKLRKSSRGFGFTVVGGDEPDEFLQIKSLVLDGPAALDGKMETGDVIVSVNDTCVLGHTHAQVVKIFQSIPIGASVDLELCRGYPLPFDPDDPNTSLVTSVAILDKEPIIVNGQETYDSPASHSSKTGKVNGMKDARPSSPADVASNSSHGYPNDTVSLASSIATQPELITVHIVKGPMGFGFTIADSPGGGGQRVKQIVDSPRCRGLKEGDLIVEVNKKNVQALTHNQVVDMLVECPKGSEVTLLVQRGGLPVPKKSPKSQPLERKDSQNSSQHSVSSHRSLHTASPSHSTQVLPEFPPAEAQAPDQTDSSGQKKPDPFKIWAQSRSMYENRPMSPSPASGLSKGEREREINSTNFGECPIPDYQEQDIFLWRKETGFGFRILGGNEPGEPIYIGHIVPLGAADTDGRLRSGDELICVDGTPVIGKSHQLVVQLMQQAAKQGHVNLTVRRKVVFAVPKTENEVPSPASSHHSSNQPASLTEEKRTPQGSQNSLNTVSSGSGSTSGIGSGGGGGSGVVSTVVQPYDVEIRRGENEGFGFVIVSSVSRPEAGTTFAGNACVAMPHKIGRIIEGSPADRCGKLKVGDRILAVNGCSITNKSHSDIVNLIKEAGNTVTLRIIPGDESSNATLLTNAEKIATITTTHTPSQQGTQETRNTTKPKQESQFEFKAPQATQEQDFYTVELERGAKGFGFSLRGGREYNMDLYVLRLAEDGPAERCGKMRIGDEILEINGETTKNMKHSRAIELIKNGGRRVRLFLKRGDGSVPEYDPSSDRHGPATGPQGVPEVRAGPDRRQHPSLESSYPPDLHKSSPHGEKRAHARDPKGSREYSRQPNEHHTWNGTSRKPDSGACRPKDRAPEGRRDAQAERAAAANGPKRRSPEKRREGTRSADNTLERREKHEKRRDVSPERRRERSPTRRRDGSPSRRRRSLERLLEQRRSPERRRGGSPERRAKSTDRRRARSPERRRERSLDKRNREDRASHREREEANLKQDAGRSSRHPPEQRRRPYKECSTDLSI
Sequence of UniProt O43934 (O43934 whole entry, looked up): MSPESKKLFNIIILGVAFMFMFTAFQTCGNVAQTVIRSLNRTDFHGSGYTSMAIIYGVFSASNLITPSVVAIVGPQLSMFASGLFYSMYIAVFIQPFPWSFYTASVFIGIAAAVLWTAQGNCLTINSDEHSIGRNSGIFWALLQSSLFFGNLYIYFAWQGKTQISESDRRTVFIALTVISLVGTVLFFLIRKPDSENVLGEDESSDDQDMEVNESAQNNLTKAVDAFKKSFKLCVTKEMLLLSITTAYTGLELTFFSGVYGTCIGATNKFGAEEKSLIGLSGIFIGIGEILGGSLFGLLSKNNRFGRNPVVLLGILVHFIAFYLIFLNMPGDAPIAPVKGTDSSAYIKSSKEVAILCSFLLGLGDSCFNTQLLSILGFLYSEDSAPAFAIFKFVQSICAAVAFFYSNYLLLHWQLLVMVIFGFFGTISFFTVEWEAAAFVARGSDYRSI
Sequence of UniProt Q9NVH2 (Q9NVH2 whole entry, looked up): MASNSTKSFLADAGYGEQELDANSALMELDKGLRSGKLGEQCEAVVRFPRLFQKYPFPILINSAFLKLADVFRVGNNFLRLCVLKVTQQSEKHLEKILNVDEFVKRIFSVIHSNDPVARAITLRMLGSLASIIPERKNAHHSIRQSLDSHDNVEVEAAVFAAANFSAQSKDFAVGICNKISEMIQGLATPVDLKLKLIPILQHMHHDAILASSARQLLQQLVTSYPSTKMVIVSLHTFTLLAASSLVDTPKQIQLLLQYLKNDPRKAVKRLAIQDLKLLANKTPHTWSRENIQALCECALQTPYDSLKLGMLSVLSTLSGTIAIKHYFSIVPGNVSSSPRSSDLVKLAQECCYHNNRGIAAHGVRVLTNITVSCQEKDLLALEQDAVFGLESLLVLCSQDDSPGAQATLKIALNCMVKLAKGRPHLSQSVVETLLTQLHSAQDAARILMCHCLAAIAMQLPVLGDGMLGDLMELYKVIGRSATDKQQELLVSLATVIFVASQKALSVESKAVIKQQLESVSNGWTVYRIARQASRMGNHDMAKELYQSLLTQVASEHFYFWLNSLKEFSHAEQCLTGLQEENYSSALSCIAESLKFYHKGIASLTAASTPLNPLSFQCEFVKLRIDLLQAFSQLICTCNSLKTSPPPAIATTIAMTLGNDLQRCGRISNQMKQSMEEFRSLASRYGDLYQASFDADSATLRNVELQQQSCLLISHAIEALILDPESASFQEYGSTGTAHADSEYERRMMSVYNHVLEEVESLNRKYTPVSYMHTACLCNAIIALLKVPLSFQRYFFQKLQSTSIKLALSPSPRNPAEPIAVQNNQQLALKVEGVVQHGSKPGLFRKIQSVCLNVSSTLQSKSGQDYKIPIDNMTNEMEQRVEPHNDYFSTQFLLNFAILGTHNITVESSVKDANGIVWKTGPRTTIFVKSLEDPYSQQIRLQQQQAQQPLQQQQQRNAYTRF
Sequence of UniProt Q13257 (Q13257 whole entry, looked up): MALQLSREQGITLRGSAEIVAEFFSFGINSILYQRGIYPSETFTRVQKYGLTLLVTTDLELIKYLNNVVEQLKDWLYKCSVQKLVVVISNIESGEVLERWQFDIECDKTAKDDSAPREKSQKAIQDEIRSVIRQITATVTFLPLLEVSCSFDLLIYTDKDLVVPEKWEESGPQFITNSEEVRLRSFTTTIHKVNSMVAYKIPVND
Sequence of UniProt Q9H6K1 (Q9H6K1 whole entry, looked up): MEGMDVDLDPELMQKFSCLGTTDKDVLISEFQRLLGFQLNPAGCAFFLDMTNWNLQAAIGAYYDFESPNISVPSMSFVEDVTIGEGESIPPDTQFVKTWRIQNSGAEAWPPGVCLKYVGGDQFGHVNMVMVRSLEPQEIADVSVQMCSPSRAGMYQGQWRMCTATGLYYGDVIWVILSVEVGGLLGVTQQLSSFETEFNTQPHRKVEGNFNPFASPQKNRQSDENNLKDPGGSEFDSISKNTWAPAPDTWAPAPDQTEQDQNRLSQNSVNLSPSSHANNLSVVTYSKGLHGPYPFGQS
Sequence of UniProt Q6UWB1 (Q6UWB1 whole entry, looked up): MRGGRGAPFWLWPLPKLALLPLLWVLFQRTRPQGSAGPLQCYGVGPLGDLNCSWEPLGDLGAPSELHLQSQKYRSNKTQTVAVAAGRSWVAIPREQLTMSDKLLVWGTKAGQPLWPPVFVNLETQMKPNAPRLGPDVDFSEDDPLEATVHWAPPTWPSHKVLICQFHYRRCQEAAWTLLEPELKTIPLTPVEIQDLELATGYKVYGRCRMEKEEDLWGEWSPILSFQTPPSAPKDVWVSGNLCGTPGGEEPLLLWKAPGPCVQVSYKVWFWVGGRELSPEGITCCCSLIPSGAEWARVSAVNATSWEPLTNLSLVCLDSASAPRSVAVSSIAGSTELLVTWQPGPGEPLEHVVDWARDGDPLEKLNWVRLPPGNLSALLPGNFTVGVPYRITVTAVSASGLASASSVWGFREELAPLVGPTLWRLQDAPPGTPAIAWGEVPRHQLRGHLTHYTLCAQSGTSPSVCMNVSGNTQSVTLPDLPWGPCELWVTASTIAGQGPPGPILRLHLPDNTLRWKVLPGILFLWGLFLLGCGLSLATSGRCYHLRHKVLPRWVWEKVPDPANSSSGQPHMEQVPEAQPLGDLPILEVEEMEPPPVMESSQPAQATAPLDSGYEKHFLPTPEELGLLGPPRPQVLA
Sequence of UniProt P22692 (P22692 whole entry, looked up): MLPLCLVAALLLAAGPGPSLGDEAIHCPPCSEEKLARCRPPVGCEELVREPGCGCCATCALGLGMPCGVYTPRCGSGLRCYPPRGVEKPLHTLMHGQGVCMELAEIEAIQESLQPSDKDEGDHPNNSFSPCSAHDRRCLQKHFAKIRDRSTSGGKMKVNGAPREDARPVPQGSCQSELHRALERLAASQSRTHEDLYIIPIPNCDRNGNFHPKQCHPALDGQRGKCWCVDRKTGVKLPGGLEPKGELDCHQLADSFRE
Sequence of UniProt Q96LU5 (Q96LU5 whole entry, looked up): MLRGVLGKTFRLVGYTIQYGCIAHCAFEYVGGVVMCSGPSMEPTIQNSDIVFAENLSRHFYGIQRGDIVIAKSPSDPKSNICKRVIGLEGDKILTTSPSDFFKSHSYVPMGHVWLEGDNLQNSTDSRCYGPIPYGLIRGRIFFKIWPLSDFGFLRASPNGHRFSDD

Row | Target | log2 fold change [1] | log2 fold change (filanesib) | log2 fold change (zotarolimus) | log2 fold change (idasanutlin) | log2 fold change (alisertib) | log2 fold change [2] | log2 fold change (gefitinib) | log2 fold change [3] | log2 fold change (lapatinib) | log2 fold change (pictilisib)
1 | MAML1 (UniProt Q92585) | -0.065 | 0.152 | -0.065 | – | – | – | – | – | – | –
2 | ILRUN (UniProt Q9H6K1) | -0.051 | -0.016 | 0.042 | -0.101 | -0.03 | -0.002 | 0.048 | 0.09 | 0.08 | –
3 | ILKAP (UniProt Q9H0C8) | 0 | -0.016 | 0.03 | -0.06 | -0.13 | 0.113 | 0.032 | -0.056 | -0.029 | -0.035
4 | IMMP1L (UniProt Q96LU5) | -0.041 | -0.067 | -0.034 | -0.067 | -0.252 (active) | 0.005 | -0.022 | 0.016 | -0.062 | –
5 | KCTD2 (UniProt Q14681) | 0.068 | 0.154 | -0.148 | 0.116 | -0.012 | 0.402 | 0.025 | 0.154 | -0.413 | 0.426
6 | INPP1 (UniProt P49441) | -0.086 | -0.019 | 0.048 | -0.123 | -0.056 | 0.101 | -0.031 | 0.03 | -0.049 | -0.116
7 | MAP4 (UniProt E7EVA0) | -0.027 | 0.216 | -0.1 | 0.023 | -0.094 | -0.134 | 0.109 | -0.024 | 0.186 | 0.019
8 | KPNA6 (UniProt O60684) | 0.193 | 0.115 | 0.169 | -0.031 | -0.01 | 0.056 | 0.048 | -0.066 | -0.018 | -0.017
9 | LIMA1 isoform 4 (UniProt Q9UHB6) | -0.044 | 0.178 | 0.021 | 0.008 | -0.028 | 0.171 | 0.077 | 0.11 | -0.126 | -0.1
10 | MFSD11 (UniProt O43934) | -0.029 | -0.464 (active) | -0.003 | -0.055 | -0.009 | -0.046 | -0.064 | -0.002 | 0.041 | 0.02
11 | LRPPRC (UniProt P42704) | 0.303 | -0.788 | -0.02 | 0 | 0.207 | -0.638 | -0.189 | 0.119 | -0.091 | -0.119
12 | MED8 isoform 2 (UniProt Q96G25) | -0.11 | 0.033 | -0.004 | 0.095 | -0.088 | -0.154 | -0.034 | -0.041 | 0.058 | –
13 | IL27RA (UniProt Q6UWB1) | -0.02 | 0.065 | -0.11 | 0.113 | -0.29 | 0.047 | -0.169 | 0.207 | 0.043 | –
14 | MAGI1 (UniProt Q96QZ7) | -0.031 | 0.053 | -0.044 | 0.084 | -0.01 | 0.005 | 0.042 | -0.012 | 0.01 | 0.053
15 | LUC7L2 (UniProt Q9Y383) | 0.05 | 0.121 | 0.113 | 0.093 | -0.032 | -0.048 | -0.052 | 0.008 | 0.04 | 0.095
16 | ILF3 isoform 7 (UniProt Q12906) | 0.022 | 0.213 | -0.047 | 0.095 | -0.061 | 0.174 | -0.022 | -0.06 | 0 | 0.018
17 | INTS7 (UniProt Q9NVH2) | 0.05 | -0.022 | -0.007 | -0.052 | -0.029 | 0.05 | -0.052 | -0.012 | -0.015 | 0.148
18 | LDLRAP1 (UniProt Q5SW96) | 0.023 | – | – | – | – | – | – | – | – | –
19 | MAD2L1 (UniProt Q13257) | -0.024 | -0.042 | 0.034 | -0.12 | -0.003 | 0.048 | 0.008 | 0.01 | -0.064 | 0.024
20 | LSS (UniProt P48449) | 0.205 | 0.026 | -0.027 | -0.116 | 0.121 | 0.16 | 0.126 | -0.014 | 0.02 | 0.07
21 | IGFBP4 (UniProt P22692) | -0.075 | 0.012 | -0.31 | 0.392 (active) | 0.009 | -0.024 | -0.107 | 0.179 | -0.036 | -0.022
22 | LARP4 isoform 4 (UniProt Q71RC2) | 0.005 | 0.111 | -0.007 | 0.071 | -0.045 | -0.159 | 0.01 | -0.125 | 0.054 | -0.068
23 | LNPK (UniProt Q9C0E8) | 0.007 | -0.005 | -0.049 | -0.002 | -0.034 | 0.001 | 0.025 | 0.079 | -0.008 | 0.017
24 | LPIN1 isoform 7 (UniProt Q14693) | -0.079 | 0.047 | -0.048 | -0.03 | 0.046 | 0.017 | -0.018 | -0.041 | -0.101 | -0.035
25 | ITM2B (UniProt Q9Y287) | -0.109 | 0.092 | -0.042 | -0.03 | 0.083 | -0.037 | -0.047 | 0.138 | -0.116 | –
26 | KPNB1 (UniProt Q14974) | 0.033 | -0.024 | 0.052 | -0.048 | -0.07 | -0.065 | -0.063 | -0.076 | -0.001 | -0.032
27 | LEMD2 (UniProt Q8NC56) | -0.051 | -0.211 | 0 | -0.008 | 0.044 | -0.271 | 0.061 | 0.047 | 0.133 | -0.007
28 | MAPK8 isoform 3 (UniProt P45983) | 0.025 | 0.064 | 0.018 | -0.08 | 0.007 | 0.234 | -0.026 | 0.035 | -0.045 | 0.287
29 | MAIP1 (UniProt Q8WWC4) | 0.054 | -0.12 | -0.025 | -0.033 | -0.047 | -0.088 | -0.002 | 0.095 | 0.036 | 0.01
